Experimental data taken from PubChem BioAssay (EPA / NIEHS).
Records with an inconclusive call do not appear. Active and inactive are the calls of the source. Rule for the calls, unless noted: active = hit-call score of the fitted dose curve at least 0.9, where 1 is the maximum; inactive = score below 0.9.

Assays:
[1] = UKN5_HCS_SBAD2_cell_viability: Viability Assessment in the University of Konstanz (UKN) Leist Lab Neurite Outgrowth Assay in human iPSC-derived immature Dorsal Root Ganglia Neurons (UKN5) (AID 2284056)
Procedure, shortened: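 iPSC-derived immature peripheral neurons (SBAD2) seeded on Matrigel with CHIR99021, SU5402 and DAPT, dosed 1 h later for 24 h. Viability from Hoechst H-33342 and calcein-AM live staining, high-content imaging; bidirectional fit versus DMSO.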

[2] = UKN5_HCS_SBAD2_neurite_outgrowth: University of Konstanz (UKN) Leist Lab Neurite Outgrowth Assay in human iPSC-derived immature Dorsal Root Ganglia Neurons (UKN5) (AID 2284070); conditions: actives raise or lower the signal
Procedure, shortened: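 Read-out: calcein-AM-stained neurite area by high-content imaging, Hoechst H-33342 for viability, after 24 h exposure of iPSC-derived immature dorsal root ganglia neurons. Activity fitted in both directions relative to DMSO baseline.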

[3] = UKN2_HCS_IMR90_neural_migration: University of Konstanz (UKN) Leist Lab Neural Crest Cell Migration Assay in human induced IMR90 Pluripotent Stem Cells (UKN2) (AID 2284204); conditions: actives raise or lower the signal
Procedure, shortened: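 iPSC-derived IMR90 neural crest cells on PLO/laminin/fibronectin were seeded around silicone stoppers; after stopper removal, migration in N2-S medium with EGF and FGF ran 24 h before 24 h chemical exposure. Calcein-AM/Hoechst high-content imaging; bidirectional fit versus DMSO.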

[4] = UKN4_HCS_LUHMES_neurite_outgrowth: University of Konstanz (UKN) Leist Lab Neurite Outgrowth Assay in human LUHMES cells (UKN4) (AID 2284206); conditions: actives raise or lower the signal
Procedure, shortened: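 Day 0 switch to differentiation medium; day 2 replate (30000 cells/well) without cAMP and GDNF; compounds added 30 min–2 h later. At 23.5 h, 30 min calcein-AM/H-33342 live stain, then imaging.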

[5] = UKN4_HCS_LUHMES_cell_viability: Viability Assessment in the University of Konstanz (UKN) Leist Lab Neurite Outgrowth Assay in human LUHMES cells (UKN4) (AID 2284232)
Procedure, shortened: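 Fluorescence intensity from high-content imaging of Hoechst H-33342/calcein-AM-stained cells served as the viability read-out. Human LUHMES precursors were differentiated 2 days, replated and treated 24 h; curves were fitted bidirectionally against DMSO.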

[6] = UKN2_HCS_IMR90_cell_viability: Viability Assessment in the University of Konstanz (UKN) Leist Lab Neural Crest Cell Migration Assay in human induced IMR90 Pluripotent Stem Cells (UKN2) (AID 2284233);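 note: viability of neural crest cells differentiated from IMR90 iPSC measured by calcein-AM fluorescence imaging; cells exposed to compound for 24 h after a 24 h migration phase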
Procedure, shortened: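 iPSC-derived (IMR90) neural crest cells seeded around silicone stoppers on PLO/laminin/fibronectin; after 24 h migration in N2-S with EGF/FGF, chemical added for 24 h. Calcein-AM/Hoechst stained 30 min, high-content imaged; bidirectional fit versus DMSO.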

[7] = CCTE_Shafer_MEA_dev_firing_rate_mean: CCTE's Neural Network Formation Assay for Mean Firing Rate, Shafer Lab (AID 2284031)
Procedure, shortened: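 Rat primary cortical neurons were seeded on multielectrode arrays and treated from plating through day 12, with redosing at each feed. Spontaneous spiking was recorded four times; mean firing rate AUC was fitted downward against DMSO.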

[8] = CCTE_Shafer_MEA_dev_per_burst_spike_percent: CCTE's Neural Network Formation Assay for Percent of Spikes in a Burst, Shafer Lab (AID 2284032);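 note: fitted as a decrease in burst spike percentage below DMSO baseline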
Procedure, shortened: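 Rat primary cortical neurons on 16-electrode MEA wells, dosed from plating day 0 for 12 days with renewal on DIV 5 and 9; spikes-in-bursts percentage averaged over bursting electrodes, collapsed as AUC across days 5, 7, 9, 12; loss direction versus DMSO.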

[9] = CCTE_Shafer_MEA_dev_active_electrodes_number: CCTE's Neural Network Formation Assay for Number of Active Electrodes, Shafer Lab (AID 2284040; active = hit-call score of the fitted dose curve at least 0.9, where 1 is the maximum;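 note: potency for loss of active electrodes versus DMSO so lower counts are hits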)
Procedure, shortened: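 Primary rat cortical neurons on 16-electrode MEA wells, exposed from day 0 through day 12 with compound renewed at DIV 5 and 9 feeds. Active electrodes (mean firing ≥5 spikes/min) counted at DIV 5, 7, 9, 12; trapezoidal AUC across days, loss-of-signal versus DMSO.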

[10] = CCTE_Shafer_MEA_dev_burst_rate: CCTE's Neural Network Formation Assay for Burst Rate, Shafer Lab (AID 2284042)
Procedure, shortened: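 Rat primary cortical cultures on PEI/laminin MEA; compound from plating, re-dosed at DIV 5, 9 media change. Single-electrode bursts/recording length, well mean of active electrodes; AUC over DIV 5–12 recordings; loss-of-signal vs DMSO.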

[11] = CCTE_Shafer_MEA_dev_bursting_electrodes_number: CCTE's Neural Network Formation Assay for Number of Bursting Electrodes, Shafer Lab (AID 2284043; active = hit-call score of the fitted dose curve at least 0.9, where 1 is the maximum;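 note: potency is for loss of bursting electrodes relative to DMSO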)
Procedure, shortened: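 Primary rat cortical neurons were cultured on PEI-coated 48-well MEA plates (16 electrodes/well) and exposed from plating through day 12, with compound renewed at feeds on DIV 5 and 9. Electrodes bursting ≥1 per 2 min were counted on DIV 5, 7, 9, 12; trapezoidal AUC taken.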

[12] = CCTE_Shafer_MEA_dev_per_burst_interspike_interval: CCTE's Neural Network Formation Assay for Burst Interspike Interval, Shafer Lab (AID 2284044)
Procedure, shortened: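 Readout is the average time between spikes inside single-electrode bursts, taken as a well mean across bursting electrodes. Cortical neurons from rat developed networks on MEA plates under continuous 12-day exposure; recordings on days 5, 7, 9 and 12 were integrated by trapezoidal AUC.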

[13] = CCTE_Shafer_MEA_dev_interburst_interval_mean: CCTE's Neural Network Formation Assay for Mean Interburst Interval, Shafer Lab (AID 2284046);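 note: well-mean interburst interval of bursting electrodes as AUC over four recording days; curve fitted for decrease in interburst interval relative to DMSO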
Procedure, shortened: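 Rat cortical neurons, 1.5 x 10^5 cells/well, 48-well MEA; compound from day 0 through DIV 12, media and treatment renewed DIV 5/9. Recordings DIV 5, 7, 9, 12; well-mean interburst interval → trapezoidal AUC, loss direction vs DMSO.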

[14] = CCTE_Shafer_MEA_dev_inter_network_spike_interval_mean: CCTE's Neural Network Formation Assay for Mean Inter-network Spike Interval, Shafer Lab (AID 2284047)
Procedure, shortened: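 Primary rat cortical neurons on PEI-coated 48-well MEAs (16 electrodes/well) were exposed from plating day 0 to DIV 12, with dosing renewed at DIV 5 and 9. Recordings at DIV 5, 7, 9, 12 were collapsed by trapezoidal AUC, loss-of-signal fit vs DMSO.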

[15] = CCTE_Shafer_MEA_dev_network_spike_number: CCTE's Neural Network Formation Assay for Number of Network Spikes, Shafer Lab (AID 2284048)
Procedure, shortened: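 Primary rat cortical neurons were seeded at 1.5 x 10^5 cells/well on PEI-coated 16-electrode MEA wells with laminin, exposed from plating day 0, compound renewed at DIV 5 and 9. Network spikes were recorded on days 5, 7, 9, 12 and summarized as trapezoidal AUC versus DMSO.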

[16] = CCTE_Shafer_MEA_dev_network_spike_peak: CCTE's Neural Network Formation Assay for Mean Number of Electrodes in Network Spike, Shafer Lab (AID 2284049);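 note: fitted for loss of signal meaning fewer electrodes in network spikes than DMSO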
Procedure, shortened: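 Continuous 12-day exposure of rat cortical cultures, starting at plating, on MEA plates. Endpoint: electrodes participating in network-spike peaks, AUC across DIV 5–12, DMSO as negative control.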

[17] = CCTE_Shafer_MEA_dev_network_spike_duration_std: CCTE's Neural Network Formation Assay for Standard Deviation of Network Spike Duration, Shafer Lab (AID 2284052);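 note: area under curve of spike duration SD across recording days 5 to 12; hits are decreases in network spike duration SD versus DMSO vehicle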
Procedure, shortened: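 Rat cortical cultures, 1.5 x 10^5 cells/well, exposed continuously from plating to DIV 12 with media/compound renewal at DIV 5, 9. Spontaneous activity recorded DIV 5/7/9/12, AxIS adaptive spike detector; AUC across days; negative direction vs DMSO.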

[18] = CCTE_Shafer_MEA_dev_per_network_spike_spike_number_mean: CCTE's Neural Network Formation Assay for Mean Number of Spikes in a Network Spike, Shafer Lab (AID 2284053);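 note: fitted as decrease in spikes per network spike relative to DMSO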
Procedure, shortened: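 Rat cortical primary cultures on 48-well MEA; compound from day 0, re-dosed with full media change DIV 5, 9. Recorded DIV 5, 7, 9, 12; spikes in 0.05 s window at network-spike peak ÷ total network spikes; AUC; loss vs DMSO.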

[19] = CCTE_Shafer_MEA_dev_per_network_spike_spike_percent: CCTE's Neural Network Formation Assay for Percent of Spikes in a Network Spike, Shafer Lab (AID 2284054)
Procedure, shortened: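 Primary rat cortical neurons on 16-electrode MEA wells (PEI-coated, laminin at plating), exposed from day 0 with renewal at DIV 5 and 9; spikes within 0.05 s of network-spike peaks over total spikes, AUC across days 5, 7, 9, 12.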

[20] = CCTE_Shafer_MEA_dev_LDH: CCTE's Lactate Dehydrogenase Assay for Cytotoxicity in the Neural Network Formation Assay, Shafer Lab (AID 2284068; active = hit-call score of the fitted dose curve at least 0.9, where 1 is the maximum;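 note: exposure for twelve days from plating with re-dosing on DIV 5 and 9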)
Procedure, shortened: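 Rat cortical primary neurons, MEA culture; dosing day 0–12, full medium plus compound exchange DIV 5, 9. Read-out: LDH enzyme activity, spectrophotometric. DMSO = negative control/baseline; signal loss → cytotoxicity.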

[21] = CCTE_Shafer_MEA_dev_AB: CCTE's Alamar Blue Assay for Cytotoxicity in the Neural Network Formation Assay, Shafer Lab (AID 2284083; active = hit-call score of the fitted dose curve at least 0.9, where 1 is the maximum;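 note: resazurin reduction fluorescence as viability of cultured neurons; twelve days of exposure from plating with re-dosing on DIV 5 and 9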)
Procedure, shortened: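 Rat cortical primary cultures, 1.5 x 10^5 cells/well on MEA; continuous compound exposure over 12 days of network development, re-dosed with full medium change DIV 5 and 9. Alamar Blue fluorescence; loss of signal = cytotoxicity vs DMSO baseline.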

[22] = CCTE_Mundy_HCI_Cortical_Synap_Neur_Matur_NeuriteSpotCountPerNeuriteLength: CCTE's Synaptogenesis and Neurite Maturation Assay in rat cortical cells for Neurite Spot Count per Neurite Length, Mundy Lab (AID 2284210)
Procedure, shortened: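 Rat primary cortical cultures, glia arrested with AraC at DIV 5, were dosed with media change at DIV 7 and fixed at DIV 12. Synaptophysin puncta per MAP2-labelled neurite length were quantified by high-content imaging versus DMSO.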

[23] = CCTE_Mundy_HCI_Cortical_Synap_Neur_Matur_BPCount: CCTE's Synaptogenesis and Neurite Maturation Assay in rat cortical cells for Branch Point Count, Mundy Lab (AID 2284211)
Procedure, shortened: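 Rat primary cortical cultures, AraC added DIV 5; chemicals dosed DIV 7 through DIV 12. Fixed cells stained for MAP2, synaptophysin and Hoechst; neurite branch points counted by automated high-content imaging, fitted relative to DMSO.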

[24] = CCTE_Mundy_HCI_Cortical_Synap_Neur_Matur_NeuriteSpotCountPerNeuron: CCTE's Synaptogenesis and Neurite Maturation Assay in rat cortical cells for Neurite Spot Count per Neuron Count, Mundy Lab (AID 2284215)
Procedure, shortened: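 Read-out: neurite-associated synaptophysin puncta per neuron, imaged by high-content analysis after MAP2, synaptophysin and Hoechst staining. Rat primary cortical cultures, dosed DIV 7 through DIV 12; DMSO served as baseline.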

[25] = CCTE_Mundy_HCI_Cortical_Synap_Neur_Matur_NeuriteCount: CCTE's Synaptogenesis and Neurite Maturation Assay in rat cortical cells for Neurite Count, Mundy Lab (AID 2284222)
Procedure, shortened: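 Primary rat cortical cells were plated, treated with AraC at DIV 5, then exposed to chemicals from DIV 7 through DIV 12. After fixation and immunostaining for MAP2 and synaptophysin, imaging quantified neurites, with DMSO as the negative control.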

[26] = CCTE_Mundy_HCI_Cortical_Synap_Neur_Matur_CellBodySpotCount: CCTE's Synaptogenesis and Neurite Maturation Assay in rat cortical cells for Cell Body Spot Count, Mundy Lab (AID 2284223)
Procedure, shortened: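 Read-out: cell body-associated synaptophysin puncta per neuron, imaged after MAP2, synaptophysin and Hoechst staining. Rat cortical cells, AraC DIV 5, chemical dosing DIV 7, fixation DIV 12. Activity fitted in positive direction relative to DMSO baseline.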

[27] = CCTE_Mundy_HCI_Cortical_Synap_Neur_Matur_NeuronCount: CCTE's Synaptogenesis and Neurite Maturation Assay in rat cortical cells for Neuron Count, Mundy Lab (AID 2284242; active = hit-call score of the fitted dose curve at least 0.9, where 1 is the maximum;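 note: hits reduce neuron count versus DMSO baseline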)
Procedure, shortened: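 Neuron number was scored by automated high-content imaging of Hoechst- and MAP2-labelled rat primary cortical cells. Glial growth was arrested with AraC at DIV 5, compounds were applied from DIV 7, and cultures ended at DIV 12.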

[28] = target: Estrogen receptor (Homo sapiens) (UniProt P03372); assay: CCTE_Deisenroth_AIME_96WELL_LUC_Active: CCTE's 96-well Estrogen Receptor Transactivation Assay with AIME metabolic competence (ERTA luciferase; metabolism positive), Deisenroth Lab (AID 2284023; active = hit-call score of the fitted dose curve at least 0.9, where 1 is the maximum)
Procedure, shortened: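 Chemicals pre-incubated 2 h with alginate-immobilized phenobarbital/beta-naphthoflavone-induced male Sprague Dawley rat liver S9, then medium transferred to VM7Luc4E2 cells for 24 h luciferase read-out. 10-point series 0.002 - 200 uM; fitted relative to 17beta-estradiol.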

[29] = target: Estrogen receptor (Homo sapiens) (UniProt P03372); assay: CCTE_Deisenroth_AIME_96WELL_LUC_Inactive: CCTE's 96-well Estrogen Receptor Transactivation Assay without AIME metabolic competence (ERTA luciferase; metabolism negative), Deisenroth Lab (AID 2284025; active = hit-call score of the fitted dose curve at least 0.9, where 1 is the maximum)
Procedure, shortened: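 VM7Luc4E2 breast cells, luciferase read 24 h after dosing with medium pre-incubated 2 h on alginate-water lids (metabolism negative). 10-point series 0.002–200 uM, single technical replicate, n≥4; fit relative to 17beta-estradiol.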

[30] = CCTE_Deisenroth_AIME_96WELL_CTox_Active: Cytotoxicity Assessment (CTOX) in CCTE's 96-well Estrogen Receptor Transactivation Assay with AIME metabolic competence (metabolism positive), Deisenroth Lab (AID 2284028; active = hit-call score of the fitted dose curve at least 0.9, where 1 is the maximum)
Procedure, shortened: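 Chemicals (0.002–200 uM) were first incubated 2 h with alginate-immobilized phenobarbital/beta-naphthoflavone-induced male rat liver S9; conditioned medium then went onto VM7Luc4E2 cells for 24 h, with viability read by protease-substrate fluorescence, fitted bidirectionally.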

[31] = CCTE_Deisenroth_AIME_96WELL_CTox_Inactive: Cytotoxicity Assessment (CTOX) in CCTE's 96-well Estrogen Receptor Transactivation Assay without AIME metabolic competence (metabolism negative), Deisenroth Lab (AID 2284029; active = hit-call score of the fitted dose curve at least 0.9, where 1 is the maximum)
Procedure, shortened: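 Chemicals (0.002 - 200 uM, 10 points) incubated 2 h with alginate-water microspheres (no S9), then medium moved onto VM7Luc4E2 cells for 24 h. Viability by protease-substrate cleavage to fluorescent probe; bidirectional fitting.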

Measured: AC50

Sequence of Estrogen receptor (Homo sapiens) (P03372 whole entry, looked up): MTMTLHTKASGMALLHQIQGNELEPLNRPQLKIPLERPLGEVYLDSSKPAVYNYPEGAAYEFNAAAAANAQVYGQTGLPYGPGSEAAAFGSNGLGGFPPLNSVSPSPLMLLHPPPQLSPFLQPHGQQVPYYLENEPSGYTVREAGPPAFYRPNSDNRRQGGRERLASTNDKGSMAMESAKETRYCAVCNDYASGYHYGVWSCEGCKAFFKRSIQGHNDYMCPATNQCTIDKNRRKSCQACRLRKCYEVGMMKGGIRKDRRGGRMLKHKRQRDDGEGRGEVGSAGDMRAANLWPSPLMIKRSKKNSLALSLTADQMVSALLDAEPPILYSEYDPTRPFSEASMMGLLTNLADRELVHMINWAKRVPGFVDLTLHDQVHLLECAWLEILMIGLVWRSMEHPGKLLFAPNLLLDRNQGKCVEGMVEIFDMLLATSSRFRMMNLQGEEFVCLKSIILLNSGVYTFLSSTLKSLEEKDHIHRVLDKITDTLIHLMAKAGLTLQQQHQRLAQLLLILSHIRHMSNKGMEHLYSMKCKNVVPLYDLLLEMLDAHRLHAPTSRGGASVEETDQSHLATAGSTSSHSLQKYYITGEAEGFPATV

Cc1ccccc1
inactive: [1] | [2] | [3] | [4] | [5] | [6]

[O]=[V]([OH])([OH])[OH]
inactive: [7] | [10] | [12] | [13] | [14] | [15] | [17]
active: [8] 15 µM | [9] 15 µM | [11] 9.39 µM | [16] 10.7 µM | [18] 13.9 µM | [19] 15 µM | [20] 24.3 µM | [21] 28 µM | [22] 40.2 µM | [23] 12.2 µM | [24] 11.6 µM | [25] 78.5 µM | [26] 44.3 µM | [27] 19.6 µM

C/C(=C\c1ccccc1)c1ccccc1
active: [28] 20.6 µM | [29] 37.2 µM

COc1ccc(C=Cc2ccc(OC)cc2)cc1
inactive: [28] | [29] | [30] | [31]
